Measurements taken from PubChem BioAssay AID1645855 (Buhrlage Lab, Dana-Farber Cancer Institute and Novartis …, 2021).
In all, about 47,000 compounds went through this assay and about 3,100 (6.6%) were called active. The sample holds actives, similar compounds and a random draw of the others, so the mix is not that of the screen. A number with no mark means an inactive call. Rule as the data show it: active = inhibition above about 30%; inactive = the rest.

The molecules below were run against Ubiquitin carboxyl-terminal hydrolase 17-like protein 5 (Homo sapiens) (UniProt A8MUK1) (assay: inhibitors of human USP17 deubiquitinase (AID 1645855)). Conditions: purified USP17, Ub-rhodamine cleavage fluorescence, 3 h; at 50 µM; active compounds read high.
Chain of Ubiquitin carboxyl-terminal hydrolase 17-like protein 5 (Homo sapiens) (A8MUK1 whole entry, looked up): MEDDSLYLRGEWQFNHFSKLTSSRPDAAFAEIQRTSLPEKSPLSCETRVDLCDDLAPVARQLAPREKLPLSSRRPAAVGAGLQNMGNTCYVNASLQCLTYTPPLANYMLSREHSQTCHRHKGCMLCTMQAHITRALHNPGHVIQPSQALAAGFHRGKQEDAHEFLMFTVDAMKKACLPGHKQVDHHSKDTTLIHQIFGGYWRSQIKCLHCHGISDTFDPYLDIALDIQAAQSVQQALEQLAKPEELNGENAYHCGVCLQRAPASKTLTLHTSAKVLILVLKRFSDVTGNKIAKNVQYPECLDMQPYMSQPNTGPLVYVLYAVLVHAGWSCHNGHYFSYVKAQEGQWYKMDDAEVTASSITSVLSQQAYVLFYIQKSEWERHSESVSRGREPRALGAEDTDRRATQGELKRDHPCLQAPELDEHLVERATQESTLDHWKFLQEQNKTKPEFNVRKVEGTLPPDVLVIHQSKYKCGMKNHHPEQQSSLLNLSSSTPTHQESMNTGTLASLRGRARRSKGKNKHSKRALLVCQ
In the case of `COc1ccccc1CNCc1c(C(=O)O)c(C)n(-c2ccccc2)c1C`, the inhibition is reported as 6.79%. Work on `Cc1ccccc1CNC(=O)c1sc2ncnc(N3CCCC3)c2c1C` yielded an inhibition of -0.361%. Molecule `COc1ccc(NC(=O)c2cc(CN3CCOCC3)on2)cc1` has an inhibition of -3.06%. Molecule `CC(C)OC(=O)c1cc2c(ccn2-c2ccc(F)cc2)n1Cc1ccccn1` has an inhibition of 9.79%. For `CC1=C(C(=O)Nc2ccccc2)C(c2ccc(OCc3c(Cl)cccc3Cl)cc2)n2ncnc2N1` (configuration not stated), the inhibition was 69.4% (active). In the case of `CCN1CCN(S(=O)(=O)c2ccc3c(c2)CC(C)N3C(=O)C2CC2)CC1` (configuration not stated), the inhibition is reported as 2.74%. For `Cc1nnc(OCC(=O)Nc2ccc(OC(F)(F)F)cc2)c2ccccc12`, the inhibition was 77.7% (active). In the case of `Cc1c(Cl)cccc1NC(=O)CCn1cnc2ccccc2c1=O`, the inhibition is reported as 55.3% (active). `COc1ccc(C2=Nc3ncnn3C2=NCc2ccc(F)cc2)cc1OC` was tested, and the inhibition was -4%. `CC1=N[C@@]2(CC[C@@H]3CN(C(=O)Nc4ccccc4C)C[C@@H]32)C(=O)N1CC1CC1` showed an inhibition of -23.9%. `CC(=O)N[C@@]12CN(C)CC[C@@H]1[C@@H](c1ccccc1)N(CC(=O)Nc1ccc(F)cc1)C2` gave an inhibition of -2.8%. Work on `CN(C(=O)c1ncccn1)[C@H]1CC[C@@]2(C)C[C@H](c3ccccc3)C[C@](C)(O2)[C@@H]1O` yielded an inhibition of 3.44%. Molecule `CNc1cnc(CC2CCCN(C(=O)c3scnc3C)CC2)cn1` (configuration not stated) has an inhibition of -9.92%. For `O=C(Cc1ccccc1)Nc1ccc(-c2nc3cnccc3o2)c(O)c1`, the inhibition was 63.3% (active). With `COc1ccc(C(NC(=O)CN(C)Cc2ccc3c(c2)OCO3)c2ccccc2)cc1` (configuration not stated) the inhibition was 35.3% (active). With `O=C(Cc1c[nH]c2ccccc12)N1CCc2cc(-c3ccno3)ccc21` the inhibition was -26.7%. With `O=C(Nc1ccccc1[N+](=O)[O-])N1CCN(c2ccc3nnc(-c4ccccc4)n3n2)CC1` the inhibition was 12.5%. `CCOc1nc2cccnc2n(CC(=O)Nc2ccc(F)cc2F)c1=O` showed an inhibition of -5.53%. `CCCCCCSc1ncnc2c1sc1nc(-c3ccccc3)c3c(c12)CC(C)(C)OC3` was tested, and the inhibition was 3.28%. Molecule `CC(C)c1noc(-c2ccc(OCC(=O)Nc3ccccc3Br)cc2)n1` has an inhibition of -2.89%. `O=C(NCc1ccccc1)c1cc(-c2ccncc2)n[nH]1` showed an inhibition of -3.2%. For `COc1ccccc1OCCC(=O)Nc1cccc(S(=O)(=O)N(C)C)c1`, the inhibition was 9.63%. `CC(C)Cc1nc2sc3c(N(CCO)Cc4ccccc4)ncnc3c2c2c1COC(C)(C)C2` gave an inhibition of 29.6%. With `CCSc1nc(-c2ccccc2)nc2sc3c(c12)CC(C)(C)OC3` the inhibition was -11.1%. With `CN(C(=O)c1ccc(S(=O)(=O)N2CCOCC2)cc1)c1nnc(C23CC4CC(CC(C4)C2)C3)s1` the inhibition was 5.76%. In the case of `O=C(Cc1c(Cl)cccc1Cl)NCc1cccc(C(F)(F)F)c1`, the inhibition is reported as 34.4% (active). `Cc1cccc(-n2cc(-c3ccccc3)c3c(N(C)C)ncnc32)c1` was tested, and the inhibition was 2.77%. In the case of `COc1cccc(NC(=O)c2ccc3c(c2)N(S(C)(=O)=O)CC3)c1`, the inhibition is reported as 30.4% (active). `CC(=O)N1CC(C)Oc2cc(S(=O)(=O)Nc3ccc(C)cc3C)ccc21` (configuration not stated) showed an inhibition of 6.48%. `COc1ccc(-c2noc(-c3cccc(OCC(=O)NC(C)C)c3)n2)cc1` gave an inhibition of -0.296%. `C[C@@H]1O[C@@H](OC2[C@H](Oc3cc(O)c4c(c3)OC(c3ccc(O)cc3)CC4=O)O[C@H](CO)[C@@H](O)[C@@H]2O)[C@H](O)[C@H](O)[C@H]1O` (some centres not stated) was tested, and the inhibition was 0.6%. In the case of `O=C(CN(C(=O)c1ccccc1)C1CCCCC1)Nc1nc(-c2ccccc2)cs1`, the inhibition is reported as 11.1%. `COCCNC(=O)C1c2ccccc2C(=O)N(C2CCCC2)C12CCCCC2` (configuration not stated) gave an inhibition of -1.76%. For `Cc1cc2nc(N3CCOCC3)n(CC(=O)Nc3ccccc3F)c(=O)c2n1C`, the inhibition was 36% (active). Work on `O=C(CN1CCC(Nc2nc3c(c(=O)[nH]2)CCCC3)CC1)Nc1ccccc1[N+](=O)[O-]` yielded an inhibition of 14%. For `CC(=O)N1CC2(CCN(C(=O)c3ccncc3)CC2)Nc2ccccc21`, the inhibition was -3.13%. For `Cc1ccc(NC(=O)CCOc2ccccc2)cc1S(=O)(=O)Nc1ccccc1Cl`, the inhibition was 39.7% (active). Work on `O=C(NCCc1c[nH]c2ccccc12)c1cc2cc(Cl)ccc2o1` yielded an inhibition of 23%. Molecule `COc1ccc(NS(=O)(=O)c2cc(NC(=O)COc3ccccc3F)ccc2OC)cc1` has an inhibition of 6.42%. For `O=C(Nc1cccc2ccccc12)N1CCN(Cc2ccc3c(c2)OCO3)CC1`, the inhibition was 41% (active). Molecule `O=S(=O)(NCc1nc2cccnc2n1C1CC1)c1ccccc1F` has an inhibition of 9.68%. Molecule `COc1ccc(OCC(=O)Nc2noc(-c3ccccc3)n2)cc1` has an inhibition of 23.8%. In the case of `Cc1sc(NC(=O)CCc2ccccc2)nc1-c1ccc2c(c1)N(C)C(=O)CO2`, the inhibition is reported as -15.7%. `Cc1nc(-c2ccc(C)c(S(=O)(=O)NCc3ccccc3Cl)c2)cs1` gave an inhibition of 28%. `Cc1nc(Nc2ncccn2)cc(C2CCCN2S(C)(=O)=O)n1` (configuration not stated) gave an inhibition of 0.142%. `CCc1nc(=O)c2ccccc2n1C1=CCN(Cc2cn(C)nc2C)CC1` showed an inhibition of 4.86%. `CC(=O)N1CCCC(c2ccnc(Nc3ccccn3)n2)C1` (configuration not stated) gave an inhibition of 6.44%. In the case of `COc1cccc(-c2cc(C(=O)N3CCN(c4ccc(N5CCOCC5)nn4)CC3)[nH]n2)c1`, the inhibition is reported as 33.1% (active). With `Cc1ccc(Cn2cc(C(=O)O)c(S(=O)(=O)N3CCOCC3)n2)cc1` the inhibition was -22.5%. Work on `COc1ccc(C)cc1NC(=O)Cn1c(=O)nc(N(C)c2ccccc2)c2ccccc21` yielded an inhibition of 14.1%. Molecule `CC1CCc2c(sc(NC(=O)c3cc(-c4ccccc4)nc4ccccc34)c2C(N)=O)C1` (configuration not stated) has an inhibition of 4.55%. `CCOC(=O)c1[nH]c2cc(OC)c(OC)cc2c1NC(=O)c1cc2cccc(OC)c2o1` showed an inhibition of -23.6%. `O=C(c1ccc(N2CCCC2)nn1)N1CCN(c2ccccn2)CC1` showed an inhibition of -6.98%. With `COc1ccc(NC(=O)c2ccnc(Nc3ccc(OC)cc3)c2)cc1` the inhibition was 68.7% (active). For `O=C(NCCC1=CCCCC1)c1ccc(-c2noc(-c3ccccc3)n2)s1`, the inhibition was 2.81%. `c1coc(CNc2nc(Nc3cccc4ccccc34)nc3ccccc23)c1` was tested, and the inhibition was 83.4% (active). For `COc1ccc(OC)c(NC(=O)C(Cc2c[nH]c3ccccc23)N2CCS(=O)(=O)CC2)c1` (configuration not stated), the inhibition was 3.96%.
